According to PubChem BioAssay (EPA / NIEHS):
Inconclusive results are not listed. The source made the active and inactive calls. The calls were made as follows, unless noted: active = hit-call score of the fitted dose curve at least 0.9, where 1 is the maximum; inconclusive = response in the unintended direction; inactive = score below 0.9.

What was measured:
[1] = system: turtle Estrogen Receptor (ESR1), gene 101933533; assay: ATG_trERa_XSP1: Attagene TRANS-FACTORIAL Multi-Species (XSP1) HepG2 Assay for turtle Estrogen Receptor (ESR1) (AID 2283781)
Summary of the method: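 Transactivation measured 24 h post-dose as reporter mRNA (RT-PCR, fluorescent capillary electrophoresis) from an NR-Gal4 turtle ER construct in HepG2. Medium included 3 nM 6-alpha-fluorotestosterone; increase over DMSO fitted.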

[2] = molecular target: zebrafish Thyroid Hormone Receptor alpha (TRa), thraa (gene 30670) (UniProt Q98867); assay: ATG_zfTRa_XSP1: Attagene TRANS-FACTORIAL Multi-Species (XSP1) HepG2 Assay for zebrafish Thyroid Hormone Receptor alpha (TRa) (AID 2283807)
Sequence of zebrafish Thyroid Hormone Receptor alpha (TRa), thraa (gene 30670) (Q98867 whole entry, looked up, the tested form may be a part): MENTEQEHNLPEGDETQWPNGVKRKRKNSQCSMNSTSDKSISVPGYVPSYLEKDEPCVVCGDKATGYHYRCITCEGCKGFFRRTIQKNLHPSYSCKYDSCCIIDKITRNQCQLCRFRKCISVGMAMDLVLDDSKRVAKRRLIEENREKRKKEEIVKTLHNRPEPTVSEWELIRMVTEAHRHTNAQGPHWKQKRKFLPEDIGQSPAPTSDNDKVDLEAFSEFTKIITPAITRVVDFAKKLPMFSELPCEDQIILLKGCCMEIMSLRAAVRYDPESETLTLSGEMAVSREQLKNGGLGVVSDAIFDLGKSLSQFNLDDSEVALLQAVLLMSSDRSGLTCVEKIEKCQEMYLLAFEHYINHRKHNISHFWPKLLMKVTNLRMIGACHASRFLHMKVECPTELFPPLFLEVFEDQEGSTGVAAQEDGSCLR
Summary of the method: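 Reporter transcripts driven by a chimeric zebrafish TRa–Gal4 protein were measured by RT-PCR with fluorescent labelling and capillary electrophoresis. These came from transiently transfected HepG2 cells after 24 h chemical exposure, with 3 nM 6-alpha-fluorotestosterone added; baseline was DMSO.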

[3] = system: zebrafish Estrogen Receptor (ER2b), gene 317733; assay: ATG_zfER2b_XSP2: Attagene TRANS-FACTORIAL Multi-Species (XSP2) HepG2 Assay for zebrafish Estrogen Receptor (ER2b) (AID 2283823);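 also: fitted upward as reporter gain over DMSO so potency reflects activation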
Summary of the method: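 Read-out: fluorescent reporter mRNA, measured by RT-PCR then capillary electrophoresis after HpaI digestion. HepG2 cells carried transiently transfected multi-reporter TRANS constructs (NR-Gal4 chimeras); 24 h chemical exposure; activity scored upward versus DMSO control.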

[4] = molecular target: zebrafish Thyroid Hormone Receptor alpha (TRa), thraa (gene 30670) (UniProt Q98867); assay: ATG_zfTRa_XSP2: Attagene TRANS-FACTORIAL Multi-Species (XSP1) HepG2 Assay for zebrafish Thyroid Hormone Receptor alpha (TRa) (AID 2283832);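 also: actives raise zebrafish TRa-Gal4 reporter transcript above DMSO baseline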
Summary of the method: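 Readout is reporter mRNA induction, quantified by RT-PCR and capillary electrophoresis with fluorescent labelling, after 24 h compound exposure of transiently transfected HepG2 cells carrying NR-Gal4 chimera reporters. Activity fitted upward relative to DMSO.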

[5] = molecular target: human Thyroid hormone Receptor beta (TRb), THRB (gene 7068) (UniProt P10828); assay: ATG_hTRb_XSP2: Attagene TRANS-FACTORIAL Multi-Species (XSP2) HepG2 Assay for human Thyroid hormone Receptor beta (TRb) (AID 2283840);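 also: actives raise reporter mRNA so potency reflects agonist-like gain of signal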
Sequence of human Thyroid hormone Receptor beta (TRb), THRB (gene 7068) (P10828 whole entry, looked up, the tested form may be a part): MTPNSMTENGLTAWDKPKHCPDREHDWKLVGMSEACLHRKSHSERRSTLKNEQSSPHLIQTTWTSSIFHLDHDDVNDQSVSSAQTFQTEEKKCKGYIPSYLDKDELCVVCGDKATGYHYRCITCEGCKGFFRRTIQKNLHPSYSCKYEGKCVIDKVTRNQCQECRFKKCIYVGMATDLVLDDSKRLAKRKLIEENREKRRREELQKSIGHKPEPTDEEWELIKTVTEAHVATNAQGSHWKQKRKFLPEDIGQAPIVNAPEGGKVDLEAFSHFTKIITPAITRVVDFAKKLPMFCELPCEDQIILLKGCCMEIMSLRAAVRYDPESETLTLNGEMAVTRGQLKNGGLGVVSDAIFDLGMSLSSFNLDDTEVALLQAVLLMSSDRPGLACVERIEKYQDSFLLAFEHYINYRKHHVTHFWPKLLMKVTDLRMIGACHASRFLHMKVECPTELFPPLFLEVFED
Summary of the method: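 HepG2 cells were transiently transfected with GAL4-UAS multiplexed reporter units expressing chimeric NR-Gal4 proteins, dosed 24 h; reporter mRNA was quantified by RT-PCR, fluorescent labeling, HpaI digestion and capillary electrophoresis, fitted for gain of signal versus DMSO.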

DIO1 (gene 1733) = assay: CCTE_GLTED_hDIO1: CCTE's human Deiodinase 1 (DIO1) Inhibition Assay, Great Lakes Toxicology and Ecology Division (GLTED) Lab (AID 2283987);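 also: isolated human DIO1 enzyme in a cell-free setup rather than cells; enzyme activity read as free iodide liberated from substrate via Sandell-Kolthoff colorimetry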
Summary of the method: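 Cell-free human DIO1 enzyme was incubated with test chemical for 3 h, and iodide released from substrate was measured by Sandell-Kolthoff absorbance. Loss of signal versus DMSO baseline indicated inhibition; plates were run in triplicate.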

DIO2 (gene 1734) = assay: CCTE_GLTED_hDIO2: CCTE's human Deiodinase 2 (DIO2) Inhibition Assay, Great Lakes Toxicology and Ecology Division (GLTED) Lab (AID 2284050)
Summary of the method: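 Readout: absorbance from Sandell-Kolthoff detection of free iodide released by human DIO2 during a 3 h incubation with chemical. Cell-free format, n=3; activity fitted relative to DMSO negative control.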

DIO3 (gene 1735) = assay: CCTE_GLTED_hDIO3: CCTE's human Deiodinase 3 (DIO3) Inhibition Assay, Great Lakes Toxicology and Ecology Division (GLTED) Lab (AID 2284055);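 also: potency is for inhibition seen as loss of released iodide signal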
Summary of the method: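 hDIO3 (adenovirus-expressed) + test chemical, 3 h incubation; free iodide quantified by Sandell-Kolthoff reaction, absorbance read-out. DMSO negative control, n=3.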

IYD (gene 389434) = assay: CCTE_GLTED_hIYD: CCTE's human Iodotyrosine Deiodinase (xIYD) Inhibition Assay, Great Lakes Toxicology and Ecology Division (GLTED) Lab (AID 2284317);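 also: cell-free human IYD enzyme made in baculovirus insect cells; iodide freed from monoiodotyrosine measured by cerium arsenite color change at 420 nm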
Summary of the method: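 Cell-free; baculovirus/insect-cell hIYD + MIT substrate + chemical, 3 h. Dowex column cleanup, then Ce4+/As3+ Sandell-Kolthoff read at A420 nm. Triplicate plates; normalized to 3-nitro-L-tyrosine (positive) and DMSO/NaOH (solvent).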

SERPINA7 (gene 6906) = assay: CCTE_GLTED_hTBG: CCTE's human Thyroxine-binding Globulin (TBG) Inhibition Assay, Great Lakes Toxicology and Ecology Division (GLTED) Lab (AID 2284343);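 also: active chemicals lower fluorescence versus DMSO baseline by displacing probe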
Summary of the method: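 Fluorescence (ex 380/em 475) reports ANSA displaced from human TBG after a 2 h incubation with test chemical, without cells. Loss of signal indicates displacement, with DMSO serving as baseline.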

[6] = molecular target: D(1A) dopamine receptor (Homo sapiens) (UniProt P21728); assay: NVS_GPCR_hDRD1: NovaScreen (NVS) G Protein-Coupled Receptor Assay for human Dopamine Receptor D1 (DRD1) (AID 2283269)
Sequence of D(1A) dopamine receptor (Homo sapiens) (P21728 whole entry, looked up): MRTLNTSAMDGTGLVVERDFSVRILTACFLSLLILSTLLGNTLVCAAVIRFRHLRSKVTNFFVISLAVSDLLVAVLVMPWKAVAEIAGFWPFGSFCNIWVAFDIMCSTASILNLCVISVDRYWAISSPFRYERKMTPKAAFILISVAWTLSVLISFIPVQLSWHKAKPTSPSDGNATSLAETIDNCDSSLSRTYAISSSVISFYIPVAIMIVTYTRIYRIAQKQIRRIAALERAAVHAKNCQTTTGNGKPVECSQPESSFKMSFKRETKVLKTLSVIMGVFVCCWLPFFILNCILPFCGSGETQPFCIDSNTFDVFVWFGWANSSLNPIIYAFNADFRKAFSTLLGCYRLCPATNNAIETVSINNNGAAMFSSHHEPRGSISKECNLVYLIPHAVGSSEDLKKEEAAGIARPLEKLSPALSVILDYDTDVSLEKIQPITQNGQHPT
Summary of the method: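 HEK293-derived receptor preparation; radioligand competitive displacement; 1 h; filtration + scintillation counting. DMSO = negative control/baseline. Primary: 25 uM, duplicate; secondary: concentration–response for actives.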

[7] = molecular target: Sodium channel protein type 1 subunit alpha (Rattus norvegicus) (UniProt P04774); assay: NVS_IC_rNaCh_site2: NovaScreen (NVS) Ion Channel Assay for rat Sodium Channel, Site 2 (NaCh) (AID 2283322);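 also: hit means loss of radioligand binding signal relative to DMSO so AC50 marks displacement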
Summary of the method: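 Initial duplicate single-point testing at 25 uM, followed by concentration-response runs for actives. Binding of radioligand to rat forebrain membranes quantified after 1 h via filter-based radiodetection.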

PGR (gene 5241) = PGR (gene 5241) (UniProt P06401); assay: NVS_NR_hPR: NovaScreen (NVS) Nuclear Receptor Binding Assay for human Progestron Receptor (PR) (AID 2283360);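 also: active means loss of bound radioligand signal versus DMSO baseline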
Sequence of PGR (gene 5241) (P06401 whole entry, looked up): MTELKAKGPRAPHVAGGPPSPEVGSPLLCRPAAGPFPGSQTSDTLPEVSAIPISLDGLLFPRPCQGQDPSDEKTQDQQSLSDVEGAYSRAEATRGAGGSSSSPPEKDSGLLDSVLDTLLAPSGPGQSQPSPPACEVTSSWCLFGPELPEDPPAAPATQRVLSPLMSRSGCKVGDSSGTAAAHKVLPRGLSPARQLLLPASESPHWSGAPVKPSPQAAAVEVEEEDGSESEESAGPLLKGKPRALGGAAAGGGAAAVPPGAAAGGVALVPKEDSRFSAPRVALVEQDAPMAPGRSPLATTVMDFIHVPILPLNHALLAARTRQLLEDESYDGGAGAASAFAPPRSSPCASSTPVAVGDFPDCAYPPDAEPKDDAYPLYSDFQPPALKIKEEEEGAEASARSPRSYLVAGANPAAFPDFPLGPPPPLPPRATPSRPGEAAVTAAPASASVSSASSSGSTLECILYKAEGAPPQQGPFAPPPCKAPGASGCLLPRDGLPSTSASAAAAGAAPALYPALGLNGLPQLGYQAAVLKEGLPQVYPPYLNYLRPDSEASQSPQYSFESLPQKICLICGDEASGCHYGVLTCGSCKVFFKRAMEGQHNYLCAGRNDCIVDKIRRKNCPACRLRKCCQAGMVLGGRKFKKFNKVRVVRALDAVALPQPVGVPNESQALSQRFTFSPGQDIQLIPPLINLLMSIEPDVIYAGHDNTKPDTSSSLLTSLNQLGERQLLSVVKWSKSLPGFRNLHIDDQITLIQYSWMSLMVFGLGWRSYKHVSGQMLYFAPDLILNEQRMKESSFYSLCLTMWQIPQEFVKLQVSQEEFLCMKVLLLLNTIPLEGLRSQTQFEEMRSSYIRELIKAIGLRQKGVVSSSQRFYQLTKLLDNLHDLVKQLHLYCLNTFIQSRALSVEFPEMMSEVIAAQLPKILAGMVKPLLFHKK
Summary of the method: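 T47D lysate; tritiated or iodinated radioligand; scintillation count at 18 h. DMSO = negative control/baseline. Primary: 25 uM, duplicate. Secondary: concentration series for actives.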

[8] = CCTE_Shafer_MEA_acute_spike_number: CCTE's Neural Acute Assay for Total Number of Spikes, Shafer Lab (AID 2284008; active = hit-call score of the fitted dose curve at least 0.9, where 1 is the maximum; inactive = score below 0.9;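 as to AC50: curve fitted for decrease in spike count so AC50 reflects inhibitors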)
Summary of the method: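 Primary rat cortical neurons on 16-electrode MEA wells; on DIV 13 or 15, 40-min baseline then 40-min recording with compound (0.03-40 uM) at 37 C. Spikes detected at 8x rms noise; percent change versus baseline, DMSO as negative control.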

[9] = CCTE_Shafer_MEA_acute_burst_number: CCTE's Neural Acute Assay for Single-Electrode Bursts, Shafer Lab (AID 2284013; active = hit-call score of the fitted dose curve at least 0.9, where 1 is the maximum; inactive = score below 0.9)
Summary of the method: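 Primary rat cortical neurons on 16-electrode MEA wells, DIV 13 or 15, exposed to compound (0.03-40 uM; ≥3 wells); 40-min recordings at 37 C before and after treatment. Burst count expressed as percent change from baseline, DMSO as negative control.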

[10] = CCTE_Shafer_MEA_acute_burst_duration_mean: CCTE's Neural Acute Assay for Mean Burst Duration, Shafer Lab (AID 2284014; active = hit-call score of the fitted dose curve at least 0.9, where 1 is the maximum; inactive = score below 0.9;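 also: hits are decreases in mean burst duration relative to DMSO controls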)
Summary of the method: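 Mean burst duration was compared between a 40 min baseline and a 40 min recording in the presence of compound (0.03-40 uM, 37 C), giving percent change per well. Cultures were rat cortical neurons at DIV 13 or 15; wells needed ≥10 active electrodes.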

[11] = CCTE_Shafer_MEA_acute_per_burst_spike_number_mean: CCTE's Neural Acute Assay for Average Number of Spikes Per Burst, Shafer Lab (AID 2284015; active = hit-call score of the fitted dose curve at least 0.9, where 1 is the maximum; inactive = score below 0.9;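 also: hits are decreases in mean spikes per burst versus baseline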)
Summary of the method: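 Read-out: percent change in mean spikes per burst, each well's post-exposure 40-min recording versus its own 40-min baseline. Rat cortical cultures, DIV 13 or 15, compounds 0.03-40 uM; DMSO is negative control, loss-of-signal fitting.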

[12] = CCTE_Shafer_MEA_acute_interburst_interval_mean: CCTE's Neural Acute Assay for Mean Interburst Interval, Shafer Lab (AID 2284016; active = hit-call score of the fitted dose curve at least 0.9, where 1 is the maximum; inactive = score below 0.9;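 also: percent change of mean interburst interval versus each well's own pre-dose baseline; curves fitted for decrease in interburst interval relative to DMSO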)
Summary of the method: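 Rat cortical cultures, DIV 13/15; 20 min equilibration, 40 min baseline, compound 0.03-40 uM, 40 min re-recording, 37 C. Spikes detected at 8x rms noise (300-5000 Hz band-pass). Endpoint: % change in interburst interval, fitted in loss direction vs DMSO.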

[13] = CCTE_Shafer_MEA_acute_burst_percentage_mean: CCTE's Neural Acute Assay for Percentage of Spikes in a Burst, Shafer Lab (AID 2284017; active = hit-call score of the fitted dose curve at least 0.9, where 1 is the maximum; inactive = score below 0.9;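 also: curve fitted for loss of signal so potency reflects decreased burst percentage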)
Summary of the method: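 Rat cortical cultures, DIV 13/15, 37 C. Spikes detected at 8x rms noise (300-5000 Hz band-pass). Burst spikes/total spikes averaged across electrodes per well; % change post- vs pre-treatment (40 min each), loss-of-signal fit vs DMSO.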

[14] = CCTE_Shafer_MEA_acute_burst_percentage_std: CCTE's Neural Acute Assay for Standard Deviation of Burst Percentage, Shafer Lab (AID 2284018; active = hit-call score of the fitted dose curve at least 0.9, where 1 is the maximum; inactive = score below 0.9;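 also: fitted in the negative direction so actives lower burst percentage SD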)
Summary of the method: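 Value is percent change from baseline in the across-electrode SD of spikes-in-bursts percentage, wells with >/= 10 active electrodes. Acute 40-min exposure to 0.03-40 uM on DIV 13 or 15 rat cortical cultures, recorded at 37 C after 40-min baseline.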

SMILES: CC(C)(c1cc(Cl)c(O)c(Cl)c1)c1cc(Cl)c(O)c(Cl)c1
- AC50 [1]: 23.9 µM (active)
- AC50 [2]: 17.9 µM (active)
- AC50 [3]: 25.7 µM (active)
- outcome [4]: inactive
- outcome [5]: inactive
- AC50 (DIO1 (gene 1733)): 73.9 µM (active)
- AC50 (DIO2 (gene 1734)): 94.3 µM (active)
- AC50 (DIO3 (gene 1735)): 41.8 µM (active)
- AC50 (IYD (gene 389434)): 100 µM (active)
- AC50 (SERPINA7 (gene 6906)): 8.77 µM (active)

SMILES: CC(C)C(=O)Cl
- outcome [6]: inactive

SMILES: C[C@]12CC[C@H](O)C[C@H]1CC[C@@H]1[C@@H]2C[C@@H](O)[C@]2(C)[C@@H](C3=CC(=O)OC3)CC[C@]12O
- outcome [7]: inactive
- outcome (PGR (gene 5241)): inactive

SMILES: COc1ccc(CO)cc1
- outcome [8]: inactive
- outcome [9]: inactive
- outcome [10]: inactive
- AC50 [11]: 3.71 µM (active)
- outcome [12]: inactive
- AC50 [13]: 3.79 µM (active)
- outcome [14]: inactive

SMILES: C=COCCCl
- outcome (PGR (gene 5241)): inactive

SMILES: Oc1ccc(C2(c3ccc(O)cc3)c3ccccc3-c3ccccc32)cc1
- AC50 [8]: 0.00882 µM (active)
- AC50 [9]: 0.0359 µM (active)
- outcome [10]: inactive
- AC50 [11]: 20.5 µM (active)
- outcome [12]: inactive
- AC50 [13]: 24.8 µM (active)
- AC50 [14]: 22.8 µM (active)

SMILES: CC(C)CCCCCCCOC(=O)c1ccccc1C(=O)OCCCCCCCC(C)C
- outcome [1]: inactive
- outcome [2]: inactive
- outcome [3]: inactive
- outcome [4]: inactive
- outcome [5]: inactive

SMILES: CC(C)(C)C(O)C(Oc1ccc(-c2ccccc2)cc1)n1cncn1 (stereo not given)
- outcome [7]: inactive

SMILES: CCC1CCC(=O)O1 (stereo not given)
- outcome (IYD (gene 389434)): inactive

SMILES: O=[N+]([O-])C=Cc1ccccc1
- AC50 [6]: 8.25 µM (active)

SMILES: ClC1=C(Cl)[C@]2(Cl)[C@@H]3[C@@H](Cl)[C@H](Cl)C[C@@H]3[C@@]1(Cl)C2(Cl)Cl
- outcome (PGR (gene 5241)): inactive

SMILES: CC(=O)c1cc2c(cc1C)C(C)(C)C(C)CC2(C)C (stereo not given)
- outcome [1]: inactive
- AC50 [2]: 145 µM (active)
- AC50 [3]: 26.7 µM (active)
- outcome [4]: inactive
- outcome [5]: inactive

SMILES: O=c1c2ccccc2c(=O)c2c1cc(Cl)c1[nH]c3c([nH]c12)c(Cl)cc1c(=O)c2ccccc2c(=O)c13
- outcome [8]: inactive
- outcome [9]: inactive
- outcome [10]: inactive
- outcome [11]: inactive
- outcome [12]: inactive
- AC50 [13]: 21 µM (active)
- outcome [14]: inactive

SMILES: CCCCCCCCCCCCCCCC[N+](C)(C)C
- AC50 (DIO1 (gene 1733)): 13.5 µM (active)
- AC50 (DIO2 (gene 1734)): 19.8 µM (active)
- AC50 (DIO3 (gene 1735)): 1.56 µM (active)
- AC50 (IYD (gene 389434)): 38.7 µM (active)

SMILES: O=C1C(Cl)=C(Cl)C(=O)C(Cl)=C1Cl
- AC50 [6]: 4.01 µM (active)

SMILES: CCc1cc(C)cc(CC)c1-c1c(OC(=O)C(C)(C)C)n2n(c1=O)CCOCC2
- outcome [7]: inactive

SMILES: O=C1Nc2ccc(Cl)cc2C(c2ccccc2)=NC1O (stereo not given)
- AC50 (SERPINA7 (gene 6906)): 37.3 µM (active)

SMILES: C=CC(=O)OCC(CC)CCCC (stereo not given)
- AC50 (DIO1 (gene 1733)): 19.4 µM (active)
- AC50 (DIO2 (gene 1734)): 23.8 µM (active)
- AC50 (DIO3 (gene 1735)): 47 µM (active)

SMILES: c1ccc(P(c2ccccc2)c2ccccc2)cc1
- AC50 (SERPINA7 (gene 6906)): 41.7 µM (active)
